Screens from PubChem.
esBAF inh – SWI/SNF esBAF complex inhibition. mouse ES cells, Bmi1-luciferase knock-in reporter, 24 h; 100% = twice the neutral-well signal. reporter increase, % at 12.5 µM. 350,000 tested, 2% active; in the data active means activation above about 40%; inconclusive means no clear call, values can overlap the other calls;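 further: a rise in the Bmi1 reporter signal indicates esBAF inhibition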
GAA850 FXN act – increases GAA850 frataxin promoter reporter activity. HEK293 lucGAA850 FXN promoter luciferase reporter, 24 h; percent of 10 µM SAHA response. activation, % at 6 µM. 360,000 tested, 0.56% active;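 active means activation above the average of all compounds screened plus 3 SD, cutoff fixed separately per campaign, cut at about 7.5% in these data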
Wnt act – activators of Wnt/beta-catenin signaling | Wnt/beta-catenin reporter cell assay, activator, plate reader | activation, % at 9.35 µM | 300,000 tested, 1.2% active; in the data active means activation above about 30%, passing the limit was not always enough; inconclusive means no clear call, values can overlap the other calls
MITF TRPM1 HTS – activators of MITF-driven TRPM1 promoter activity in SK-MEL-5 cells. SK-MEL-5 TRPM1-promoter luciferase, 24 h; % of positive control, neutral wells = 0. activation, % at 12.5 µM. 300,000 tested, 0.75% active. AID 588334;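 active means mean activation of at least 80% with every replicate also reaching 80%; inconclusive means mean reaches 80% but some replicate falls short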
Of the large screens only hits and unclear results are named; the others gave an inactive call. Sampled rows, rich in hits. Any-hit rate of the full collection: about 2.8%.

C[C@H](CO)N1C[C@H](C)[C@@H](CN(C)S(C)(=O)=O)OCCCC[C@H](C)Oc2ccc(NC(=O)Nc3ccccc3)cc2C1=O	none (no result: GAA850 FXN act, Wnt act, MITF TRPM1 HTS)
O=C(Nc1nc2ccc(Cl)cc2s1)C1CCCO1 (centres undefined)	esBAF inh 49 (no result: Wnt act)
C[C@H](CO)N1C[C@H](C)[C@@H](CN(C)Cc2ccncc2)Oc2ncc(C3=CCCCC3)cc2C1=O	none (no result: GAA850 FXN act, Wnt act, MITF TRPM1 HTS)
N#Cc1ccccc1NC(=S)NC(=O)c1cccs1	esBAF inh 45
CCOC(=O)c1sc(Nc2nc3c(OC)cccc3s2)nc1C	esBAF inh 67 (no result: Wnt act)
O=C(Nc1ccccc1N1CCOCC1)c1ccc2ccccc2c1	esBAF inh 55
Cc1noc(C)c1NC(=O)N(C)C[C@@H]1Oc2ccc(NS(=O)(=O)c3ccc(Cl)cc3)cc2CC(=O)N([C@H](C)CO)C[C@@H]1C	none (no result: GAA850 FXN act, Wnt act, MITF TRPM1 HTS)
COc1cc(C(=S)N2CCCC2)ccc1OCc1ccc(C)cc1	esBAF inh 47
Clc1cc(Cl)c2nc(N3CCCC3)sc2c1	Wnt act 36 (no result: esBAF inh)
Cc1ccc2oc(=O)n(CCCOc3ccccc3)c2c1	Wnt act 42 (no result: MITF TRPM1 HTS)
COc1ccc(NC(=O)COc2ccc(C)nc2[N+](=O)[O-])cc1S(N)(=O)=O	none
CC(C)CN1CCC(=O)N([C@H](CSc2ccc(Br)cc2)Cc2ccccc2)CC1	none (no result: esBAF inh)
CCOc1cc(/C=N/NC(=O)C(=O)N/N=C/c2ccc(O)c(OCC)c2)ccc1O	none (no result: MITF TRPM1 HTS)
O=C(C=Cc1ccccc1)c1cccs1	none (no result: esBAF inh)
CCn1c(SCc2nc3ccccc3s2)nnc1-c1ccccc1	esBAF inh 46 (no result: Wnt act)
COc1cccc(NC(=O)N2C[C@H](O)COC[C@@H]3O[C@@H](CC(=O)NCc4ccccc4F)CC[C@H]32)c1	none (no result: GAA850 FXN act, Wnt act, MITF TRPM1 HTS)
c1ccc(-c2cc3nc(NCc4cccs4)ccn3n2)cc1	esBAF inh 67 (no result: MITF TRPM1 HTS)
C[C@H]1CCCCO[C@H](CN(C)C(=O)Nc2cccc3ccccc23)[C@@H](C)CN([C@@H](C)CO)C(=O)c2cc(NC(=O)C3CCCCC3)ccc2O1	none (no result: GAA850 FXN act, Wnt act, MITF TRPM1 HTS)
O=C1OC(/C(=C\Nc2ccc(F)cc2F)[N+](=O)[O-])c2ccccc21 (centres undefined)	none (no result: esBAF inh)
O=C(Nc1ccccc1Cl)c1ccc2nccnc2c1	MITF TRPM1 HTS 103
CC(=O)c1c(C)nn(-c2ccccc2)c1C	none (no result: esBAF inh, MITF TRPM1 HTS)
CCCN1CCC(=O)N([C@H](CSc2ccc(Br)cc2)c2ccccc2)CC1	esBAF inh 51.2, MITF TRPM1 HTS 88.5
C[C@H]1CN([C@@H](C)CO)C(=O)Cc2cc(NC(=O)CCC(F)(F)F)ccc2O[C@H]1CN(C)S(=O)(=O)c1ccccc1	none (no result: GAA850 FXN act, Wnt act, MITF TRPM1 HTS)
CCN1C(=O)CC(N2CCN(c3ccc(C(=O)c4ccccc4)cc3)CC2)C1=O (centres undefined)	esBAF inh 54.8
NC(=O)C1CCN(c2nc(-c3ccc4c(c3)OCCO4)cs2)CC1	none (no result: esBAF inh, GAA850 FXN act, MITF TRPM1 HTS)
Cc1n[nH]c(=O)nc1N/N=C/c1ccco1	Wnt act 48.7 (no result: esBAF inh)
O=C(Cc1csc(NC(=O)Nc2ccc(Cl)cc2)n1)NCc1cccnc1	esBAF inh 45
CC(C)C#Cc1ccc2c(c1)O[C@H](CN(C)C(=O)c1ccncc1)[C@@H](C)CN([C@H](C)CO)S2(=O)=O	none (no result: GAA850 FXN act, Wnt act, MITF TRPM1 HTS)
Cc1cccc(OCCn2c(=O)n(C)c3ccccc32)c1	esBAF inh 78, Wnt act inconclusive
CO[C@H]1CN(C)C(=O)c2ccc(NC(=O)c3cnccn3)cc2OC[C@@H](C)N(C)C[C@@H]1C	none (no result: GAA850 FXN act, Wnt act, MITF TRPM1 HTS)
Cc1ccc(N)c([N+](=O)[O-])c1	none
COc1cc(C(=O)OC2CC3CCC2(C)C3(C)C)ccc1OC(C)=O (centres undefined)	esBAF inh 49
CC(=O)N[C@@H]1CC[C@H](CCNC(=O)C2CC2)O[C@H]1CO	none (no result: GAA850 FXN act, Wnt act, MITF TRPM1 HTS)
O=C(COC(=O)c1cccc(-n2cnnn2)c1)c1ccccc1	none
CNc1nc(C)c(C(=O)OCc2ccccc2)s1	esBAF inh 75 (no result: MITF TRPM1 HTS)
C[C@H]1CCCCO[C@H](CN(C)C(=O)C2CCCCC2)[C@@H](C)CN([C@@H](C)CO)C(=O)c2cc(NC(=O)CCCN(C)C)ccc2O1	none (no result: GAA850 FXN act, Wnt act, MITF TRPM1 HTS)
O=C(COc1cccnc1[N+](=O)[O-])Nc1ncc(Cl)cc1Cl	none
CC(C)c1ccc(Nc2nc(Cl)nc(NCCO)n2)cc1	none (no result: MITF TRPM1 HTS)
Cc1ccc(S(=O)(=O)N(C)C[C@@H]2OCCCC[C@H](C)Oc3ccc(NC(=O)CCC(F)(F)F)cc3C(=O)N([C@@H](C)CO)C[C@@H]2C)cc1	none (no result: GAA850 FXN act, Wnt act, MITF TRPM1 HTS)
O=C(Nc1cccnc1)Nc1ccc2c(c1)OCO2	esBAF inh 42 (no result: Wnt act, MITF TRPM1 HTS)
C[C@@H]1CN([C@@H](C)CO)C(=O)Cc2cc(NC(=O)Nc3ccc4c(c3)OCO4)ccc2O[C@H]1CN(C)Cc1ccc(C(F)(F)F)cc1	none (no result: GAA850 FXN act, Wnt act, MITF TRPM1 HTS)
Cc1ccc(N=Nc2c(C)[nH]n(C(N)=S)c2=O)cc1C	none (no result: esBAF inh)
COc1ccc(C2=CN(Cc3ccccc3)C(c3ccccc3)CC2=O)cc1 (centres undefined)	MITF TRPM1 HTS 100
Cc1cccc(NC(=O)c2ccc(C(=O)c3ccccc3)cc2)n1	none
O=C(Nc1ccc2c(c1)[C@@H]1C[C@H](CC(=O)N3CCc4ccccc4C3)O[C@@H](CO)[C@@H]1O2)C1CCC1	none (no result: GAA850 FXN act, Wnt act, MITF TRPM1 HTS)
O=C(CC1CC1)Nc1ccc2c(c1)[C@H]1C[C@@H](CC(=O)N3CCCCC3)O[C@H](CO)[C@H]1O2	none (no result: GAA850 FXN act, Wnt act, MITF TRPM1 HTS)
O=[N+]([O-])c1cccc(C2CC(c3ccccc3)=NN2c2ccccc2)c1 (centres undefined)	none (no result: MITF TRPM1 HTS)
O=[N+]([O-])c1ccccc1N/N=C/c1ccc2c(c1)OCO2	Wnt act 53
COc1ccccc1Nc1nc2ccccc2n1C	esBAF inh 64.6, MITF TRPM1 HTS 92.2
N#CCc1nc(CSc2nc3ccccc3o2)cs1	esBAF inh 102.5
C[C@H](CO)N1C[C@H](C)[C@H](CN(C)Cc2ccccc2)Oc2ccc(NS(=O)(=O)c3cccs3)cc2C1=O	none (no result: GAA850 FXN act, Wnt act, MITF TRPM1 HTS)
Cc1ccc(C(=O)Nc2cc3c(oc2=O)CCCC3=O)cc1	Wnt act 34.1 (no result: esBAF inh, MITF TRPM1 HTS)
O=C(c1cc2cc3ccc(Cl)cc3nc2o1)N1CCCCCC1	MITF TRPM1 HTS 101.9 (no result: Wnt act)
O=C(Nc1ccc2c(c1)Cc1ccccc1-2)c1cccnc1	esBAF inh 64.4, MITF TRPM1 HTS inconclusive
C[C@@H]1CN([C@H](C)CO)C(=O)c2c(c3ccccc3n2C)-c2ccccc2CO[C@@H]1CN(C)C(=O)Nc1ccc(F)cc1	none (no result: GAA850 FXN act, Wnt act, MITF TRPM1 HTS)
C[C@H](CO)N1C[C@H](C)[C@H](CN(C)S(=O)(=O)c2cn(C)cn2)Oc2ccc(NC(=O)Cn3cnnn3)cc2CC1=O	none (no result: GAA850 FXN act, Wnt act, MITF TRPM1 HTS)
CCn1nc(C(=O)NNC(=O)c2ccc(OC(F)F)cc2)c2ccccc2c1=O	none
c1ccc2sc(NCC3CCCO3)nc2c1 (centres undefined)	none (no result: esBAF inh)
COc1ccccc1NC(=O)c1ccc(-c2ccccc2[N+](=O)[O-])o1	MITF TRPM1 HTS 94.4 (no result: esBAF inh)
